High-throughput results (PubChem)
An excerpt weighted towards active compounds, which were near 11% of everything screened.
CBFb RUNX1 block: blocks binding between human CBF-beta and RUNX1. Q01196+Q13951. AlphaScreen CBFb-His/RUNX1-biotin binding, biochemical. Potency, µM (doses to about 59.8 µM), inactives show at the highest dose activity, negative = inhibition, usual class: inhibitors. 230,000 tested, under 10 active; further: % of control where 0% means no effect
Target sequence (Q01196 whole entry, looked up): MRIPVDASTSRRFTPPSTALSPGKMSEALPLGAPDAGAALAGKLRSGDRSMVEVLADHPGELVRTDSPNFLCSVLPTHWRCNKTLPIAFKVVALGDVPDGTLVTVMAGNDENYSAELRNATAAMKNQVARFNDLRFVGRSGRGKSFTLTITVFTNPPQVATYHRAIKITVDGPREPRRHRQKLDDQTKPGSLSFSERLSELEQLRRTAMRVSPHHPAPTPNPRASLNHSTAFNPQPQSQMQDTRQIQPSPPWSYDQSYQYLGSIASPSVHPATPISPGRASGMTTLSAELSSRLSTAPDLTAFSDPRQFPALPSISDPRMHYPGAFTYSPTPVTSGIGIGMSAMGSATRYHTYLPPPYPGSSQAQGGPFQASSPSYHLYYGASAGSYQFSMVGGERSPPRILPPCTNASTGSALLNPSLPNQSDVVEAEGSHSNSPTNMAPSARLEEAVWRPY
Target sequence (Q13951 whole entry, looked up): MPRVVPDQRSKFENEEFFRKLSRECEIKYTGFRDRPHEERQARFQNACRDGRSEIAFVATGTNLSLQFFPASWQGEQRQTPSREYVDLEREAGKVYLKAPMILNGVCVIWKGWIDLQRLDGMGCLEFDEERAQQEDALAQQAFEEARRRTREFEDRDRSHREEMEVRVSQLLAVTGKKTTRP
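AlphaScreen proximity signal reports loss of binding between His-tagged CBF-beta and biotin-labelled RUNX1, each at 30 nM. Proteins are pre-associated for 20 minutes, compounds added for 15 minutes, then beads for 90 minutes, all at ambient temperature.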
HttQ103 aggreg: mutant huntingtin aggregation inhibition; PC12 HttQ103-GFP aggregates, Acumen cytometry, 40 h; Potency, µM (doses to about 46.1 µM), without a hit: at the top dose activity change, negative = inhibition, hits mostly inhibitors; 1.1% of 220,000 active; further: potency means the concentration at half of the fitted maximal effect; on the % scale 0 is the no-effect control and ±100 the full control effect; nearly all actives have a fitted effect of over 60% in size
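Quantitative HTS on tebufenozide-induced (100 nM) PC12 cells stably expressing polyQ103 Huntingtin exon 1–GFP. Reduction of bright GFP aggregates, detected by laser scanning cytometry after lysis, identified actives across the titration.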
HTT ATP protect: cytoprotection in Huntington HTT-Q103 PC12 cell model; 0.14% of 230,000 active; Potency, µM (series often up to 56.4 µM), without a hit: cytoprotection (ATP increase), hits mostly activators; AID 1471; PC12 HTT-Q103 induced, cytoprotection, ATP luminescence, 40 h; further: potency means the concentration at half of the fitted maximal effect; % of control where 0% means no effect; nearly all actives have a fitted effect of over 45% in size
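Cells were plated at 1500 per well in phenol red-free DMEM with 5% equine and 5% calf serum. Tebufenozide (100 nM final) and compounds were added, then ATPlite reagent, and luminescence was read.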
ALDH1A1 block: inhibitors of human aldehyde dehydrogenase 1A1. P00352. Potency, µM (titrated, usually from 75.3 µM), for inactives: at the top dose activity, negative = inhibition, most hits filed as inhibitors. Purified ALDH1A1, NADH fluorescence, propionaldehyde substrate. AID 1030. 7.3% of 220,000 active; active means well fitted inhibition curve with a large enough effect, not every such curve was filed as active; inconclusive means small, poorly fitted or top-dose-only effect, or another doubt; inactive means no such curve, though single readings can be large or run the other way;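 further: potency means the concentration at half of the fitted maximal effect; plate controls were no enzyme wells and a reference inhibitor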
HPGD block: HPGD (human) dehydrogenase inhibition. purified HPGD, NADH fluorescence kinetic, PGE2 substrate. P15428. 4.3% of 150,000 active. AID 894. Potency, µM, for inactives: top-dose activity change, negative = inhibition, usual class: inhibitors; active means well fitted inhibition curve with a large enough effect, not every such curve was filed as active; inconclusive means small, poorly fitted or top-dose-only effect, or another doubt; inactive means no such curve, though single readings can be large or run the other way; further: potency means the concentration at half of the fitted maximal effect; on the % scale 0 is the no-effect control and ±100 the full control effect
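20 nM HPGD preincubated 15 min at room temperature with compound in 50 mM Tris-HCl pH 8, 0.01% Tween 20. Started with 1 mM NAD+ and 30 uM prostaglandin E2; NADH fluorescence (360/450 nm) read 5 times over 30-s intervals, last minus first.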
PNC assembly inh: perinucleolar compartment assembly inhibition; PC3M PTB-GFP, PNC prevalence imaging, 16 h; hits give low values; activity change (PNC), negative = inhibition, % at 10 µM; 3.1% of 140,000 active; AID 2417;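 active means readout at or below -70, meaning at least 70% loss of cells showing the perinucleolar compartment, a nuclear body marking cancer cells; inconclusive means readout between -30 and a set limit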;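 further: plate controls were DMSO wells for no effect and camptothecin positive control wells for full effect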
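Read-out is percentage of cells bearing a perinucleolar compartment, from automated 20x imaging of fixed, Hoechst-stained PC3M PTB-GFP cells. Cells were seeded 4 h, then exposed 16 h to compound (23 nl of library stock) in duplicate plates.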
* hit, by the source's call; ? = inconclusive; . = no result given; [ ] = remark or other dose. Unless noted, the call rests on the fitted dose curve; in most records, active means well fitted curve in the direction sought with a large enough effect; inconclusive means small, poorly fitted or top-dose-only effect, or another doubt; inactive means no such curve, though single readings can be large; an effect the other way counts as inactive or inconclusive.

SMILES	CBFb RUNX1 block	HttQ103 aggreg	HTT ATP protect	ALDH1A1 block	HPGD block	PNC assembly inh
COC(=O)c1c(N)sc(Cc2ccccc2)c1C	-3.4%	13.6%[9.22 µM]	7.2%[10 µM]	?	.	.
OCCO	-24.4%[21.7 µM]	.	-0.4%	1.3%	-18.6%	.
Cc1noc(NS(=O)(=O)c2ccc(NC(=O)COc3ccc(Cl)cc3Cl)cc2)c1C	-13.4%	10.8%	-16.1%[10 µM]	10.2%	15.8µM*	22.9
O=[N+]([O-])c1cccc(C(=S)N2CCN(c3ccc(F)cc3)CC2)c1	-8.4%	6.2%[9.22 µM]	9.3%	22.4µM*	.	.
NC(=S)N/N=C/c1coc2cc(Br)ccc2c1=O	-1.4%	-6.9%[9.22 µM]	-10.0%[10 µM]	2µM*	.	.
CN(C)c1ccc(/C=N/NC(=O)CCc2nc3ccccc3[nH]2)cc1	-11.0%	0.6%[9.22 µM]	14.4%[10 µM]	?	.	.
Cc1ccc(S(=O)(=O)c2ccc(Cl)cc2)cc1S(=O)(=O)N(C)CC(=O)O	5.2%	4.9%	.	6.8%	?	-15.5
COc1ccc(/C=C2\CCc3ccccc3C2=O)cc1Cn1nc(C)cc1C	-20.5%	25.1µM*	-14.0%	?	-3.9%	20.9
CC1=C(C(=O)OC(C)C)C(c2ccc(F)cc2)NC(=O)N1 (centres undefined)	8.7%	-2.7%	1.3%[10 µM]	-5.6%	-2.7%	?
C(=C\c1ccco1)/C=N/n1cnnc1	?	27.6%	-4.2%	3.16µM*	31.6µM*	?
COc1ccc(C2C(C(=O)c3ccco3)=C(O)C(=O)N2CCOCCO)cc1OC (centres undefined)	1.9%	9.4%	6.4%	20µM*	-24.3%	24.9
CCCn1nc([N+](=O)[O-])c(C(C#N)c2nc3ccccc3s2)c(Cl)c1=O (centres undefined)	?	.	12.6µM*	?	-17.5%	38.7
CCN1C(=O)c2ccccc2S(=O)c2ccc(C(=O)N3CCN(C(=O)c4ccco4)CC3)cc21 (centres undefined)	11.0%	27.1%	-4.1%	8.91µM*	-5.8%	?
CCc1nn2cc(C(=O)c3cc(Cl)ccc3O)cnc2c1-c1ccc(F)cc1	-20.3%	?	-11.0%[10 µM]	-7.6%	15.8µM*	-20.7
C/C(Cc1ccccc1)=N/NC(=O)CCCC(=O)N/N=C(/C)Cc1ccccc1	-1.6%	-2.4%	-8.8%	1.1%	.	.
CCCCc1ccc(NC(=O)CC(C)(C)C)cc1	15.7%	-27.2%	.	9.9%	14.1µM*	44.1
Cc1nc2c(o1)CCc1ccccc1C2N1CCN(C)CC1 (centres undefined)	5.8%	?	?	8.0%	-1.5%	-20.2
CCn1c(SCC(=O)N2CCN(C(=O)c3ccco3)CC2)nnc1C(C)C	5.8%	-12.9%[9.22 µM]	11.4%[10 µM]	10.1%	.	.
O=[N+]([O-])c1cccc(-c2nc(N3CCOCC3)c3ccccc3n2)c1	0.7%	1.3%	-23.3%	7.94µM*	.	.
COc1ccc(CNC(=O)C(c2ccc(C)o2)N(C(=O)c2csnn2)c2ccc(C(C)C)cc2)cc1 (centres undefined)	-1.0%	?	-21.2%	2µM*	-10.9%	-22.1
C=CCNC(=S)NNc1nc(Nc2ccccc2)nc(N2CCCCC2)n1	-6.4%	5.5%[9.22 µM]	13.0%[10 µM]	15.8µM*	.	.
CC(C)OC(=O)c1nnn(-c2nonc2N)c1CSc1ccccn1	-13.3%	4.1%	-23.5%	2.24µM*	?	-3.4
NC(=O)c1cccc2c(=O)oc3ccccc3c12	-18.4%	-15.9%	-8.4%[0.074 µM]	?	-29.9%	-1.5
O=C(OCc1nc2ccccc2s1)c1cc2ccccc2oc1=O	-2.4%	-12.4%	-2.2%[1.9 µM]	?	-23.5%	21.3
CCOC(=O)CC1Sc2ccccc2NC1=S (centres undefined)	12.3%	-9.0%[9.22 µM]	-13.9%[10 µM]	7.94µM*	.	.
SMILES	CBFb RUNX1 block	HttQ103 aggreg	HTT ATP protect	ALDH1A1 block	HPGD block	PNC assembly inh
CCCC[C@@H]1C[C@H]1[C@@H](NP(=O)(c1ccccc1)c1ccccc1)c1ccccc1OC	1.4%	.	-145.2%	7.5%	-12.8%	.
Cc1nc2ccccc2n1C1CCN(C(=O)Nc2ccccc2)CC1	7.5%	.	.	6.0%	.	.
CCOC(=O)CSc1n[nH]c(-c2ccco2)n1	3.2%	-1.4%	5.9%	0.7%	?	24.0
CO[C@@H]1COC(=O)[C@H](C)NC(=O)C/C=C\[C@@H](C)[C@H](OC)COC(=O)[C@H](C)NC(=O)C/C=C\[C@H]1C	4.8%[13.1 µM]	.	-8.6%[10 µM]	-0.3%[13.5 µM]	.	.
CCCOc1ccc(/C=C/C(=O)Nc2ccc([N+](=O)[O-])cc2C)cc1	2.6%	4.1%	-19.8%	3.2%	-12.5%	-16.2
CCOC(=O)CSC1=C(C#N)C(=O)NC(c2ccc(OC)cc2)S1 (centres undefined)	-5.7%	8.8%	-9.0%	20µM*	-15.8%	10.7
CCCN1C2=C(C(=O)CC(C)(C)C2)C(c2ccc(F)cc2)C2=C1c1ccccc1C2=O (centres undefined)	-7.1%	?	-2.0%	?	35.5µM*	50.4
CCCN1C2CCCC1CC(NC(=S)Nc1cc(C)cc(C)c1)C2 (centres undefined)	6.3%	-6.4%[9.22 µM]	-3.8%[10 µM]	2.3%	.	.
COc1ccc(/C=C(\C#N)C(=O)OCC(=O)NCc2ccccc2)cc1	0.9%	10.2%	14.6%[10 µM]	?	?	42.3
COc1ccccc1-n1cnnc1SCC(=O)c1cc(C)n(Cc2cccs2)c1C	-28.4%	-21.4%	-97.0%	1.26µM*	-18.5%	?
Cn1c(=O)c2c(nc(CN3CCOCC3)n2CCCc2ccccc2)n(C)c1=O	-6.2%	-20.9%	27.9%[10 µM]	-4.8%	-4.1%	-1.7
CCCCCCCN[C@H]1CCC[C@@H]1CCCCCCC(=O)O	-9.4%	.	5.2%	-2.1%	-4.5%	.
Cc1ccc(NCc2nnc(SCC#N)o2)c(C)c1	-3.3%	-0.7%	17.5%[10 µM]	-14.6%	-15.6%	-100.0*
CC1(C)CC(=O)C(C(C2=C(O)CC(C)(C)CC2=O)c2ccc([N+](=O)[O-])cc2)C(=O)C1 (centres undefined)	-6.7%	-3.4%	-7.0%[10 µM]	?	.	?
Cc1ccc(-n2nnnc2-c2cnc(-c3cccnc3)nc2C(F)(F)F)cc1	5.3%	?	-7.6%	8.4%	-1.4%	-3.5
CC(NCC(O)COC1CCC(C(C)(C)C)CC1)c1ccccc1 (centres undefined)	-5.2%	10.6%	-49.5%	-2.7%	.	.
CCCCC(c1nnnn1C1CCCC1)N1CCN(C(=O)c2ccco2)CC1 (centres undefined)	2.9%	-13.9%	-13.4%[10 µM]	11.2µM*	-6.4%	?
COc1ccc(CSc2nc(C)cc(=O)[nH]2)cc1Br	3.9%	-10.2%	-10.2%[0.074 µM]	3.7%	15.8µM*	-21.8
CC(=O)N1CCCc2cc(S(=O)(=O)N(C)Cc3ccccc3)ccc21	-0.9%	-20.5%	1.5%	?	31.6µM*	4.7
